LGR2 inh: inhibitors of bursicon-induced LGR2 CRE-luciferase signal, primary screen, cell-based, HEK293, CRE-luciferase reporter, bursicon stimulation. Drosophila bursicon receptor LGR2 (rickets). bursicon-stimulated, 4 h. inhibition, % at 9.99 µM. 380,000 tested, 0.35% active;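 active = drop in luminescence signal, shown as inhibition above about 50% in the replicate tests, limit read from the data, passing the limit was not always enough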;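 note: agonist challenge used bursicon conditioned medium at about half maximal strength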
SENP6 block: SENP6 protease inhibitors, primary screen, biochemical, luminescence, uHTS. Sentrin-specific protease 6 (Homo sapiens), Q9GZR1. Recombinant SENP6 catalytic domain, aminoluciferin luminescence. inhibition, % at 10 µM. 330,000 tested, 1.8% active;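 active = inhibition above about 50% at the single tested dose, limit read from the data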;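 note: plate controls were DMSO wells with enzyme for no effect and DMSO wells lacking enzyme for full effect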
SENP8 block-1: SENP8 protease inhibitors, primary screen, biochemical, luminescence | Sentrin-specific protease 8 (Homo sapiens), Q96LD8 | purified SENP8, Z-RLRGG-aminoluciferin cleavage | inhibition, % at 10 µM | 330,000 tested, 1.2% active | AID 2540, 2010; in the data active = inhibition above about 50%
SENP7 block: SENP7 protease inhibitors, primary screen, biochemical, luminescence, uHTS | recombinant SENP7, Z-RLRGG-aminoluciferin luminescence, 40 min | inhibition, % at 5 µM | 330,000 tested, 1.5% active | AID 434973, 2010;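 active = inhibition above about 50% at the single test dose, limit read from the data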;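 note: plate controls were DMSO with enzyme for no effect and no enzyme buffer wells for full effect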
Target sequence (Q9BQF6 706-1050 limits assumed): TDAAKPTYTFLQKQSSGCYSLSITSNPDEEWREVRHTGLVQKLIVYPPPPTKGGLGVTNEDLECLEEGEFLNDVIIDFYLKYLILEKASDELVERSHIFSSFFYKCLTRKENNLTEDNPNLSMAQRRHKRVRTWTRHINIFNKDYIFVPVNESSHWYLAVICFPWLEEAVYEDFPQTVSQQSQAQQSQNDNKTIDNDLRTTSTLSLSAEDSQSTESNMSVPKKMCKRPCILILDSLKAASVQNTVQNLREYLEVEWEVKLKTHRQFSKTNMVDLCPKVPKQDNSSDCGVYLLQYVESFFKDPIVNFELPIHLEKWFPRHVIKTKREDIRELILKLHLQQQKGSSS
SENP8 block-2: human SENP8 protease inhibitors, primary screen, biochemical, fluorescence, Nedd8 protein substrate, uHTS. AID 602440, 2012. inhibition, % at 20 µM. recombinant SENP8. Sentrin-specific protease 8 (Homo sapiens), Q96LD8. 360,000 tested, 0.64% active; in the data active = inhibition mostly above about 40%, no sharp cut-off; inactive = mostly below about 27%
HSP90 inh: HSP90 inhibitors, primary screen, cell lysate, luminescence | Heat shock protein HSP 90 (rabbit reticulocyte lysate; luciferase refolding) | Rabbit reticulocyte lysate, luciferase refolding luminescence, 3 h | inhibition, % at 5.6 µM | 290,000 tested, 0.91% active | AID 1789, 2009;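 active = inhibition above the screen-wide mean plus 3 SD, computed separately per campaign, cut at about 16% in these data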;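 note: 0% = DMSO wells and 100% = 60 µM geldanamycin wells; inhibitors lower the luminescence because luciferase stays unfolded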
SENP8 conf: SENP8 protease inhibitors, retest, confirmation, biochemical, luminescence, single concentration; Recombinant SENP8, Z-RLRGG-aminoluciferin luminescence, 60 min; AID 488912, 2010; inhibition, % at 12.5 µM; 6,200 tested, 40% active; shares compounds with SENP7 block;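 active = mean inhibition across replicates above about 50%, limit read from the data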
SENP6 conf: SENP6 protease inhibitors, confirmation, biochemical, luminescence, single concentration; 6,200 tested, 58% active; inhibition, % at 12.5 µM; AID 488915, 2010; shares compounds with SENP7 block; recombinant SENP6, Z-RLRGG-aminoluciferin luminescence
SENP7 confirm: SENP7 protease inhibitors, retest, confirmation, biochemical, luminescence, single concentration; recombinant SENP7, Z-RLRGG-aminoluciferin luminescence, 40 min; 6,200 tested, 69% active; inhibition, % at 12.5 µM; shares compounds with SENP7 block
Casp3 SENP sel: caspase-3 protease inhibitors, confirmation, selectivity assay for SENP inhibitor project, biochemical, single concentration; purified caspase-3, Z-DEVD-aminoluciferin luminescence, 60 min; 6,200 tested, 60% active; AID 488918, 2010; inhibition, % at 12.5 µM; shares compounds with SENP7 block;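 active = mean inhibition above about 50%, limit read from the data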;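 note: plate controls were enzyme with DMSO for no effect and wells without caspase-3 for full effect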
Target sequence (P42574 28-227 limits assumed): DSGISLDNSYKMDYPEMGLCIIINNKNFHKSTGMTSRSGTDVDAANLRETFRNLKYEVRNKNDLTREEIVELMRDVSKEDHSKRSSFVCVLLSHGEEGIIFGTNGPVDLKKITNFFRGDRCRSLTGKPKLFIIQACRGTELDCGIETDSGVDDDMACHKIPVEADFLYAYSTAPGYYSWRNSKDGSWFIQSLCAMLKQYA
SENP luc ctr: luminescence interference (SENP counter-screen) | shares compounds with SENP7 block | Pre-incubated SENP8/Z-RLRGG-aminoluciferin, luciferase luminescence interference | inhibition, % at 12.5 µM | 6,200 tested, 39% active;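 active = mean inhibition above about 50% when retested at one dose, limit read from the data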;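 note: plate controls were DMSO wells with completed reaction for no effect and substrate without enzyme for full effect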
* hit, by the source's call; i = inactive; · = no result given. This is a sample that favours compounds with a hit; in the whole collection about 2.3% have one here.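 Rule for the calls, unless noted: active = mean inhibition above about 50% in the one-dose retest (limit read from the data); inactive = the rest.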

SMILES	LGR2 inh	SENP6 block	SENP8 block-1	SENP7 block	SENP8 block-2	HSP90 inh	SENP8 conf	SENP6 conf	SENP7 confirm	Casp3 SENP sel	SENP luc ctr
COc1ccc(CN(C)C[C@H]2Oc3ccc(NC(=O)Nc4ccc(F)cc4)cc3C(=O)N([C@@H](C)CO)C[C@@H]2C)cc1	5	·	·	·	·	·	·	·	·	·	·
CN(C)c1ccc(/C=N\NC(=O)c2cccc3cc[nH]c23)cc1	-85	86*	76*	85*	-430	-5	84*	82*	95*	80*	64*
N#Cc1c(N(CCO)CCO)nc(N)c2c(N)nc3c(c12)CC(=O)N3CC1CCCO1 (stereo not drawn)	2	-13	67*	39	-408	0	-6	3	-6	1	3
CC(C)(C)N=C1C([N+](=O)[O-])=CC=C2C1=NC1(CCCCC1)N2O	9	29	14	13	39	-4	·	·	·	·	·
COC(=O)c1oc2ccc(Cl)cc2c1N	·	53*	24	46	-307	-1	35	32	69*	58*	32
CCS(=O)(=O)Nc1ccc2c(c1)C(=O)N(C)C[C@@H](OC)[C@@H](C)CN(Cc1nccs1)[C@@H](C)CO2	1	·	·	·	·	·	·	·	·	·	·
COc1cccc(C(=O)Cn2c(=N)n(C)c3ccccc32)c1	·	64*	43	14	2	4	12	4	3	22	45
CNC[C@@H]1OCCCC[C@H](C)Oc2ccc(NC(=O)Nc3ccc(F)cc3)cc2C(=O)N([C@H](C)CO)C[C@@H]1C	26	·	·	·	·	·	·	·	·	·	·
O=C1C(c2ccncc2)=C(O)c2ccccc21	·	85*	73*	72*	27	16*	84*	83*	96*	91*	67*
Cc1ccsc1C(=O)Nc1ccc(C(=O)O)cc1	·	-49	79*	86*	20	0	-13	78*	95*	96*	81*
COc1ccc(NC(=O)Nc2ccc3c(c2)CC(=O)N([C@@H](C)CO)C[C@H](C)[C@@H](CN(C)C(=O)Nc2ccc(OC)cc2)O3)cc1	-16	·	·	·	·	·	·	·	·	·	·
O=C(CSc1ccccn1)c1ccc(F)cc1	·	23	6	4	1	4	·	·	·	·	·
CN(c1ccccc1)c1ccc(/C=N/N2CCOCC2)cc1	-40	52*	34	31	-21	-6	44	43	79*	49	31
C[C@H]1CN([C@@H](C)CO)C(=O)c2cccc(NS(=O)(=O)c3cccs3)c2O[C@H]1CN(C)Cc1ccc2c(c1)OCO2	9	·	·	·	·	·	·	·	·	·	·
CC(C)NC(=O)Nc1ccc2c(c1)C(=O)N([C@@H](C)CO)C[C@@H](C)[C@@H](CN(C)C)OCCCC[C@@H](C)O2	-12	·	·	·	·	·	·	·	·	·	·
c1ccc2nc3c(nc2c1)[nH]c1ccccc13	·	29	60*	75*	-214	-3	22	71*	92*	76*	15
Fc1ccc(/C=C/c2nnc(-c3cccs3)o2)cc1	-82	61*	20	67*	-409	2	0	0	15	27	12
Cc1ccccc1C(=O)O/N=C(\N)Cc1cccs1	-33	51*	35	61*	6	2	52*	49	81*	76*	55*
Cn1nnnc1Sc1ncnc2scc(-c3ccc(-c4ccccc4)cc3)c12	10	-9	-4	-6	-19	·	·	·	·	·	·
COc1cccc(NC(=O)Nc2cccc(C(=O)O)c2)c1	97*	7	90*	93*	0	77*	95*	95*	101*	90*	94*
Cc1cc(C)cc(C(=O)Nc2nc3ccccc3[nH]2)c1	-74	2	-24	-11	-2	-2	·	·	·	·	·
Cc1cc(=O)n2[nH]c(N)c(N=Nc3ccccc3)c2n1	-3	·	·	·	16	-2	·	·	·	·	·
Cc1ccc(CNC(=O)[C@H](C)N2C(=O)N3CCc4c([nH]c5ccccc45)[C@@]3(C)C2=O)cc1	·	0	-3	-2	2	-2	·	·	·	·	·
Cc1nc2ccc(C(=O)OCc3ccccc3Br)cc2nc1C	-90	67*	47	56*	10	3	15	12	44	13	-4
COc1ccc(COc2ccc3c(C)cc(=O)oc3c2)cc1	-64	70*	50*	40	-160	-2	6	56*	45	49	38
SMILES	LGR2 inh	SENP6 block	SENP8 block-1	SENP7 block	SENP8 block-2	HSP90 inh	SENP8 conf	SENP6 conf	SENP7 confirm	Casp3 SENP sel	SENP luc ctr
O=[N+]([O-])c1ccc(NN=Cc2cccc([N+](=O)[O-])c2)cc1	-7	·	·	·	-8	·	·	·	·	·	·
Nc1nc(-c2cc(-c3ccccc3)no2)cs1	-112	96*	95*	96*	-7	1	97*	97*	102*	95*	83*
Cc1c(C(=O)N2CCc3ccccc3C2)sc2nc(-c3ccccc3)cn12	·	4	8	-1	17	4	·	·	·	·	·
O=C(Cc1ccccc1)N1CCN(c2ccccc2F)CC1	17	75*	59*	-1	10	0	-4	-2	-2	7	1
COc1cccc(C(=O)Nc2ccc3c(C)cc(=O)oc3c2)c1	-36	63*	16	71*	-343	-1	13	15	11	29	7
CC(C)=CC(=O)Nc1ccc(OCc2ccccc2)cc1	·	73*	49	58*	1	-5	35	49	76*	42	45
COc1ccc(NC(=O)c2ccccc2F)cc1Cl	·	81*	76*	79*	18	3	83*	84*	92*	88*	21
Cc1noc(C)c1S(=O)(=O)Nc1ccc2c(c1)C(=O)N([C@H](C)CO)C[C@H](C)[C@H](CN(C)S(=O)(=O)c1cccs1)OCCCC[C@H](C)O2	5	·	·	·	·	·	·	·	·	·	·

Bioassay records: PubChem, several laboratories
